Results as given in PubChem BioAssay (NCATS).
Inconclusive results are not listed. The source made the active and inactive calls. Calls come from the whole dose curve; as a rule, active = well fitted cell-killing curve with a large enough effect; inconclusive = small, poorly fitted or top-dose-only effect, or effect the other way; inactive = flat fitted curve, though single readings scatter.

Key:
Experiment in all cases: Primary qHTS to identify gynecologic anti-cancer compounds using libraries of approved drugs and bioactive compounds (AID 1345084); note: nearly all actives have a fitted effect of over 55% in size
[1] = system: C33A; settings: Gynecologic cancer cell panel viability, ATPlite luminescence, 48 h; series mostly up to 57.5 µM
Summary of the method: (§1)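 Five-concentration response, 48 h; readout is ATP-driven luciferase luminescence.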

[2] = system: CASKI; settings: Gynecologic cancer cell panel viability, ATPlite luminescence, 48 h; series mostly up to 57.5 µM
Summary of the method: as §1

[3] = system: Es-2; settings: Gynecologic cancer cell panel viability, ATPlite luminescence, 48 h; series mostly up to 57.5 µM
Summary of the method: as §1

[4] = system: HeLa; settings: Gynecologic cancer cell panel viability, ATPlite luminescence, 48 h; series mostly up to 57.5 µM
Summary of the method: as §1

[5] = system: Hek293T; settings: Gynecologic cancer cell panel viability, ATPlite luminescence, 48 h, control line for the selectivity index; series mostly up to 57.5 µM
Summary of the method: as §1

[6] = system: JEG-3; settings: Gynecologic cancer cell panel viability, ATPlite luminescence, 48 h; series mostly up to 57.5 µM
Summary of the method: as §1

[7] = system: OV90; settings: Gynecologic cancer cell panel viability, ATPlite luminescence, 48 h; series mostly up to 57.5 µM
Summary of the method: as §1
% is set by controls: 0 for no effect and ±100 for the full control effect; potency is the fitted concentration of half-maximal effect.

Cc1cccc(NC(=O)N[C@@H]2N=C(c3ccccc3)c3ccccc3N(C)C2=O)c1
inactive: Potency [1] | Potency [2] | Potency [3] | Potency [4] | Potency [5] | Potency [6] | Potency [7]

Oc1ccc2c3c1O[C@H]1[C@H](N(CCCl)CCCl)CC[C@@]4(O)[C@@H](C2)N(CC2CC2)CC[C@]314
inactive: activity change, negative = cytotoxicity [1] 3.36% [at 11.6 µM] | activity change, negative = cytotoxicity [2] 18.4% [at 11.6 µM] | activity change, negative = cytotoxicity [3] 3.95% [at 11.6 µM] | activity change, negative = cytotoxicity [4] 1.82% [at 11.6 µM] | activity change, negative = cytotoxicity [5] 0.845% [at 11.6 µM] | activity change, negative = cytotoxicity [6] -5.35% [at 11.6 µM] | activity change, negative = cytotoxicity [7] 0.162% [at 11.6 µM]

COC(=O)N1CCN(C(=O)Cc2ccc(Cl)c(Cl)c2)[C@@H](CN2CCCC2)C1
inactive: Potency [1] | Potency [2] | Potency [3] | Potency [4] | Potency [5] | Potency [6] | Potency [7]

CCN1C[C@]2(COC(=O)c3ccccc3N3C(=O)C[C@H](C)C3=O)CC[C@H](OC)[C@@]34[C@@H]5C[C@H]6[C@H](OC)[C@@H]5[C@](O)(C[C@@H]6OC)[C@](O)([C@@H](OC)[C@H]23)[C@@H]14
inactive: Potency [1] | Potency [2] | Potency [3] | Potency [4] | Potency [5] | Potency [6] | Potency [7]

CC1=C2C(=O)C3[C@@H](CC=C4C[C@@H](O)CC[C@@]43C)[C@@H]2CC[C@]12O[C@@H]1C[C@H](C)CN[C@H]1[C@H]2C (stereo not given in full)
inactive: Potency [1] | Potency [2] | Potency [3] | Potency [4] | Potency [5] | Potency [6] | Potency [7]

CCCN1CCO[C@H]2c3cc(O)ccc3OC[C@@H]21
inactive: Potency [1] | Potency [2] | Potency [3] | Potency [4] | Potency [5] | Potency [6] | Potency [7]

N#CC(OC1OC(COC2OC(CO)C(O)C(O)C2O)C(O)C(O)C1O)c1ccccc1 (stereo not given)
inactive: Potency [1] | Potency [2] | Potency [3] | Potency [5] | Potency [6] | Potency [7]

COC1CC(OC2CCC3(C)C(CCC4C3CCC3(C)C(C5=CC(=O)OC5)C(OC(C)=O)CC43O)C2)OC(C)C1OC1OC(CO)C(O)C(O)C1O (stereo not given)
active: Potency [1] 3160 nM | Potency [4] 2820 nM | Potency [5] 3160 nM

COC(=O)C1(C)CCC(O)C2(C)c3c(O)cc(C(C)C)cc3C(O)C(OC(C)=O)C12 (stereo not given)
inactive: Potency [1] | Potency [2] | Potency [3] | Potency [4] | Potency [5] | Potency [6] | Potency [7]

CCC(C)(OC(C)=O)C(=O)O[C@H]1[C@H](OC(C)=O)C[C@@H]2[C@@](C)([C@@H]3C[C@H]4C=CO[C@H]4O3)[C@H](C)C[C@H](OC(C)=O)[C@@]2(COC(C)=O)[C@@]12CO2 (stereo not given in full)
inactive: Potency [1] | Potency [2] | Potency [3] | Potency [4] | Potency [5] | Potency [6] | Potency [7]

O=C1C[C@@H]2OCC=C3CN4CC[C@]56c7ccccc7N1[C@H]5[C@H]2[C@H]3C[C@H]46
inactive: Potency [1] | Potency [2] | Potency [3] | Potency [4] | Potency [5] | Potency [6] | Potency [7]

COC1CC(O[C@H]2CC[C@@]3(C)C(=CCC4C3C(O)[C@@H](O)[C@]3(C)[C@@H](C(C)=O)CC[C@]43O)C2)OC(C)C1OC1CC(OC)C(OC2OC(C)C(O)C(O)C2O)C(C)O1 (stereo not given in full)
inactive: activity change, negative = cytotoxicity [1] -3.17% [at 11.6 µM] | activity change, negative = cytotoxicity [2] -11.2% [at 11.6 µM] | activity change, negative = cytotoxicity [3] -3.8% [at 11.6 µM] | activity change, negative = cytotoxicity [4] -11.4% [at 11.6 µM] | activity change, negative = cytotoxicity [5] -2.86% [at 11.6 µM] | activity change, negative = cytotoxicity [6] -1.29% [at 11.6 µM] | activity change, negative = cytotoxicity [7] -0.104% [at 11.6 µM]

C[C@@](O)(COc1ccc(C#N)cc1)C(=O)Nc1ccc(C#N)c(C(F)(F)F)c1
inactive: Potency [1] | Potency [2] | Potency [3] | Potency [4] | Potency [5] | Potency [6] | Potency [7]

Cn1ncnc1COc1nn2c(-c3c(F)cccc3F)nnc2cc1C1CCC1
inactive: Potency [1] | Potency [2] | Potency [3] | Potency [4] | Potency [5] | Potency [6] | Potency [7]

CC(C)(O)[C@H]1O[C@H]2CC[C@@]3(C)[C@@](O)(CC[C@H]4Cc5c([nH]c6ccccc56)[C@@]43C)C2=CC1=O
inactive: Potency [1] | Potency [2] | Potency [3] | Potency [4] | Potency [5] | Potency [6] | Potency [7]

CN1[C@@H]2CC[C@H]1CC(OC(=O)C1C=Nc3ccccc31)C2 (stereo not given in full)
inactive: Potency [1] | Potency [2] | Potency [3] | Potency [4] | Potency [5] | Potency [6] | Potency [7]

CC12CCC3C(CCC4(O)CC(O)CCC34C=O)C1(O)CCC2C1=CC(=O)OC1 (stereo not given)
active: Potency [1] 1000 nM | Potency [2] 7080 nM | Potency [3] 1120 nM | Potency [4] 1780 nM | Potency [5] 1260 nM | Potency [7] 7080 nM

CC(=O)OC1CC(O)C2(C)C(CC(OC(C)=O)C3(C)C2CCC2(C)C(c4ccoc4)C(=O)C4OC423)C1(C)C (stereo not given)
inactive: Potency [1] | Potency [2] | Potency [3] | Potency [4] | Potency [5] | Potency [6] | Potency [7]
